Screens (PubChem BioAssay)
Cruzain Triton = inhibitors of Trypanosoma cruzi cruzain with detergent | purified cruzain, Z-FR-AMC fluorescence, 0.01% Triton | 200,000 compounds, 0.43% hits | Potency, µM, hits mostly inhibitors | P25779 | AID 1478; also: nearly all actives have a fitted effect of over 40% in size
Target sequence (P25779 123-467 limits assumed): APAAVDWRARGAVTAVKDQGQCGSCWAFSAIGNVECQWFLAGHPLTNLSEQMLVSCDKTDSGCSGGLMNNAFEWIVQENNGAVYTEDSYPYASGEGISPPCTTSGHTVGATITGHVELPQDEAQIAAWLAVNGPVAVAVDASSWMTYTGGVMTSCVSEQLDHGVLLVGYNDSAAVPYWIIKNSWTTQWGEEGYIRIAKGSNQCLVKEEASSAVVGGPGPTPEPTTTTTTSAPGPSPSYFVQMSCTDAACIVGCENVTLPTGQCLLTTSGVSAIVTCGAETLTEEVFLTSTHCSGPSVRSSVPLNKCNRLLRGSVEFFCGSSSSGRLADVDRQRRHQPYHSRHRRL
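Detergent-containing run (0.01% Triton X-100) in acetate buffer pH 5.5 with 5 mM DTT: enzyme at 1.5 nM final, 15 min compound preincubation at room temperature, then 2 uM Z-FR-AMC substrate. Activity taken as 60 s fluorescence increase at 360/450 nm.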
Cruzain noTriton = blocks cruzain activity in detergent-free assay; P25779; purified cruzain, Z-FR-AMC fluorescence, no detergent; Potency, µM, hits mostly inhibitors; 200,000 compounds, 2.3% hits; also: nearly all actives have a fitted effect of over 40% in size
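Detergent-free condition (0.00005% Triton X-100) in acetate buffer pH 5.5 with DTT. 1.5 nM enzyme and compound were pre-mixed 15 min, then 2 uM Z-FR-AMC substrate added; reaction progress from fluorescence change between first and third reads (60 s).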
Of the large screens only hits and unclear results are named; the others gave an inactive call. A selection: hits, their analogues and other compounds. The true share with any hit is near 2.4%. Calls follow the shape of the dose curve; as a rule, active = well fitted curve in the direction sought with a large enough effect; inconclusive = small, poorly fitted or top-dose-only effect, or another doubt; inactive = no such curve, though single readings can be large; an effect the other way counts as inactive or inconclusive.

CC(/C=C/c1ccc(OCc2ccccc2)cc1)=N\O	Cruzain noTriton inconclusive
COC(=O)c1ccc2c(=O)n(CCCCCC(=O)NCc3ccc(Cl)cc3)c(=O)[nH]c2c1	none
COc1ccc2c(c1)c1nnc(SC)nc1n2C	none
Cc1ccc(C2C(/C=C3/SC(=S)NC3=O)=C(c3cccs3)Oc3ccccc32)cc1 (stereo not drawn)	Cruzain noTriton 7.9µM
CC(=O)N1c2ccccc2CC1C(=O)N1CCN(c2cccc(C)c2C)CC1 (stereo not drawn)	none
O=C(CSc1nnc(-c2ccc(O)cc2)o1)c1ccc(Br)cc1	none
N#Cc1c(-c2ccccc2)cc(-c2ccccc2)nc1SCC(O)CS(=O)(=O)Cc1ccc(Cl)cc1 (stereo not drawn)	Cruzain noTriton 7.9µM
Cc1ccc(NC(=O)CSc2nsc(SCC(=O)Nc3ccc(C)cc3C)c2C#N)c(C)c1	Cruzain noTriton 10µM
Cc1cccc(Nc2nnc(-n3nc(C)cc3C)c3ccccc23)c1	none
CCN(CC)S(=O)(=O)c1ccc(NC(=O)c2c(C)oc3ncnc(N4CCCCC4)c23)cc1	none
O=C(Nc1ccc(N2CCCC2)cc1)c1cccc(F)c1	Cruzain noTriton inconclusive
O=C(N1CCOCC1)C12CCC3CC(CC(C3)C1)C2	none
CCOC(=O)c1cccc(NS(=O)(=O)c2cc(-c3cnc(C4CC4)o3)ccc2C)c1	none
CCCCCC(=O)Nc1nc(C)c(-c2csc(Nc3ccc(Cl)cc3)n2)s1	Cruzain noTriton 13µM
CCCN(CCC)CCCNC(=O)c1cc2cc3ccc(OC)cc3nc2o1	Cruzain Triton 25µM, Cruzain noTriton inconclusive
CC(C)(O)[C@H](O)COc1c2occc2cc2ccc(=O)oc12	none
Cn1cc(S(=O)(=O)N2CCCCCC2)cc1C(=O)N1CCN(c2ccccc2F)CC1	none
Cc1cc(C(=O)Cn2nnc(-c3ccc(Cl)cc3)n2)c(C)n1-c1ccccc1	Cruzain noTriton inconclusive
Cc1nc(N2CCOCC2)c2nc(-c3ccccc3)n(CCCN3CCOCC3)c2n1	none
O=C(/C=C1\NC2(CCCC2)Cc2ccccc21)C(=O)N/N=C/c1ccccc1O	Cruzain noTriton 25µM
Cc1ccc(C)c(NC(=O)Cn2c(=O)n(-c3ccccc3C)c(=O)c3c2c2cc(C)ccc2n3C)c1	none
CCOC(=O)Cn1c(=O)oc2cc(S(=O)(=O)N3CCN(c4cc(C)ccc4C)CC3)ccc21	none
COc1ccc(C(=O)NC(=S)Nc2cc3oc4ccccc4c3cc2OC)cc1	Cruzain noTriton 7.9µM
CCOC(=O)c1csc(NC(=O)c2ccc(S(=O)(=O)N(C)C)cc2)n1	none
CC1CCc2c(sc(NC(=O)c3ccccc3)c2C(=O)Nc2ccccc2)C1 (stereo not drawn)	none
COc1cccc(-c2nc3ccccc3c(=O)o2)c1	none
O=S1(=O)c2ccccc2N(Cc2cccc(Cl)c2)c2ccccc21	none
Cc1nnc(NC(=O)CSc2nc3ccccc3o2)s1	none
O=C1c2oc3ccccc3c(=O)c2C(c2cccc(O)c2)N1Cc1ccc(F)cc1 (stereo not drawn)	none
O=C(Nc1ccc(F)c(Cl)c1)C1CCN(S(=O)(=O)c2ccc3[nH]c(=O)ccc3c2)CC1	none
N#CC1(Cc2ccc([N+](=O)[O-])cc2)c2ccccc2C=CN1C(=O)c1ccccc1 (stereo not drawn)	Cruzain noTriton 25µM
CCCCCSc1nnc2c(n1)OC(c1ccc(C)s1)N(C(C)=O)c1ccccc1-2 (stereo not drawn)	none
CCCC1(c2ccccc2)NC(=O)N(CC(=O)Nc2sc(-c3ccccc3)cc2C(=O)OCC)C1=O (stereo not drawn)	Cruzain noTriton 7.94µM
O=C(NCc1cccc(Cl)c1)c1cc2c(s1)-c1ccccc1SC2	Cruzain noTriton 25µM
COc1ccccc1N1CCN(S(=O)(=O)c2cc(C(=O)Nc3ccc(Oc4ccccc4)cc3)ccc2F)CC1	Cruzain noTriton 7.9µM
COc1cc2c(cc1NC(=O)COc1ccc(Br)cc1)oc1ccccc12	none
O=c1c(CCc2ccccc2)nc2cncnc2n1-c1ccccc1	none
COc1ccc(NC(=O)Cn2c(=O)n(Cc3ccccc3Cl)c(=O)c3cc(OC)c(OC)cc32)cc1OC	none
COC(=O)c1c(NC(=O)c2ccc(N(C)S(=O)(=O)c3ccc(C)cc3)cc2)sc2c1CCCC2	Cruzain noTriton 4µM
CCOC(=O)c1ccc(NC(=O)CCc2c(C)nc3cc(-c4ccc(OC)cc4OC)nn3c2C)cc1	none
CCOC(=O)c1ccc(NC(=O)Nc2ccc3c(c2)OCCO3)cc1	none
CCOc1ccccc1C1C(C(=O)Nc2ccccc2)=C(C)Nc2nc(SCC(=O)c3ccc(C)cc3)nn21 (stereo not drawn)	none
CN(C)C(=O)CSc1nnc([C@@H](N)Cc2ccccc2)o1	Cruzain Triton 20µM, Cruzain noTriton 25µM
Cc1ccc(O)c(C(=O)c2cnc3onc(-c4ccc(F)cc4)c3c2)c1	Cruzain noTriton 13µM
COc1ccc(-n2nc3c(c2NC(=O)C(=O)NCc2ccccc2)CSC3)cc1	Cruzain noTriton 7.94µM
